Data taken from PubChem BioAssay (EPA / NIEHS).
Records with an inconclusive call do not appear. Activity calls are given as the source filed them. Rule for the calls, unless noted: active = hit-call score of the fitted dose curve at least 0.9, where 1 is the maximum; inactive = score below 0.9.

Key:
[1] = molecular target: CCAAT/enhancer-binding protein beta (Homo sapiens) (UniProt P17676); assay: ATG_C_EBP_CIS: Attagene CIS-FACTORIAL HepG2 Assay for human CCAAT/Enhancer Binding Protein (C/EBP) beta (AID 2282927); conditions: HepG2 Attagene cis-factorial transcription factor reporter; actives raise or lower the signal
CCAAT/enhancer-binding protein beta (Homo sapiens), sequence (P17676 whole entry, looked up, the tested form may be a part): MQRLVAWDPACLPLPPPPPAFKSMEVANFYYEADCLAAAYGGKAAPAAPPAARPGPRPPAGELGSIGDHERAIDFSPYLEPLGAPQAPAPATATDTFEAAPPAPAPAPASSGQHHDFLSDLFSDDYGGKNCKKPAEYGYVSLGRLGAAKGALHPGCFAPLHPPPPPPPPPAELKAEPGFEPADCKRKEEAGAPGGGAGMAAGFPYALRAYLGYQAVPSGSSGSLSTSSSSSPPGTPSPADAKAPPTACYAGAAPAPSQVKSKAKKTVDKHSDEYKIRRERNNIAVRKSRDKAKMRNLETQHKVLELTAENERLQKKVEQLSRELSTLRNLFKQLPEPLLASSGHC
In short: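 Endogenous C/EBPb-driven reporter transcripts measured in transfected human HepG2 cells at 24 h via RT-PCR and capillary electrophoresis of labelled fragments. Activity fitted in both directions relative to DMSO baseline.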

[2] = ATG_CMV_CIS: Attagene CIS-FACTORIAL HepG2 Assay for human CMV (Internal Marker) (AID 2282928); conditions: HepG2 CMV promoter reporter, transcription factor profiling; actives raise or lower the signal;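 note: endpoint acts as a background internal control marker rather than a target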
In short: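 Readout: fluorescent reporter cDNA fragments separated by capillary electrophoresis after RT-PCR and HpaI cut. Cells: HepG2 carrying transfected cis-promoter reporter constructs, dosed 24 h. Endpoint serves as background internal-marker control, fit bidirectionally versus DMSO.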

[3] = ATG_DR4_LXR_CIS: Attagene CIS-FACTORIAL HepG2 Assay for human Liver X Receptor (LXR), DR4 submotif (AID 2282929); conditions: HepG2 Attagene DR4 cis-reporter, mRNA transcription; actives raise or lower the signal
In short: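 Measures endogenous transcription factor activity via a DR4-driven reporter transcript in human HepG2 cells. Compounds incubated 24 h; mRNA quantified by RT-PCR and capillary electrophoresis, analysed as gain or loss of signal versus DMSO.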

[4] = ATG_AP_1_CIS: Attagene CIS-FACTORIAL HepG2 Assay for human Activator Protein 1 (AP-1) (AID 2282931); conditions: HepG2 Attagene cis-factorial AP-1 reporter mRNA; actives raise or lower the signal
In short: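 Bidirectional concentration-response fitting against DMSO controls. Underlying signal: reporter mRNA from cis-promoter constructs in transiently transfected HepG2, measured after 24 h by RT-PCR and capillary electrophoresis.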

[5] = ATG_AP_2_CIS: Attagene CIS-FACTORIAL HepG2 Assay for human Activator Protein 2 (AP-2) (AID 2282932); conditions: HepG2 AP-2 cis-reporter, Attagene transcription factor profiling; actives raise or lower the signal
In short: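 Transiently transfected HepG2 cells are exposed to chemical for 24 h. Reporter transcripts are then measured as fluorescence following RT-PCR and capillary separation, and gain- or loss-of-signal is fitted relative to DMSO.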

[6] = ATG_BRE_CIS: Attagene CIS-FACTORIAL HepG2 Assay for human Bone Morphogenetic Protein (BMP) Response Element (BRE) (AID 2282933); conditions: HepG2 BMP response element reporter, Attagene transcription factor profiling; actives raise or lower the signal
In short: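 Fluorescence-labelled reporter cDNA fragments, separated by capillary electrophoresis, gave the signal for this component of a 52-readout multiplex. HepG2 cells were transfected, exposed to chemicals for 24 h, and compared with DMSO using bidirectional fitting.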

[7] = molecular target: Transcription factor E2F1 (Homo sapiens) (UniProt Q01094); assay: ATG_E2F_CIS: Attagene CIS-FACTORIAL HepG2 Assay for human E2F Transcription Factor 1 (AID 2282935); conditions: HepG2 Attagene cis-reporter, E2F reporter RNA transcripts; actives raise or lower the signal
Transcription factor E2F1 (Homo sapiens), sequence (Q01094 whole entry, looked up): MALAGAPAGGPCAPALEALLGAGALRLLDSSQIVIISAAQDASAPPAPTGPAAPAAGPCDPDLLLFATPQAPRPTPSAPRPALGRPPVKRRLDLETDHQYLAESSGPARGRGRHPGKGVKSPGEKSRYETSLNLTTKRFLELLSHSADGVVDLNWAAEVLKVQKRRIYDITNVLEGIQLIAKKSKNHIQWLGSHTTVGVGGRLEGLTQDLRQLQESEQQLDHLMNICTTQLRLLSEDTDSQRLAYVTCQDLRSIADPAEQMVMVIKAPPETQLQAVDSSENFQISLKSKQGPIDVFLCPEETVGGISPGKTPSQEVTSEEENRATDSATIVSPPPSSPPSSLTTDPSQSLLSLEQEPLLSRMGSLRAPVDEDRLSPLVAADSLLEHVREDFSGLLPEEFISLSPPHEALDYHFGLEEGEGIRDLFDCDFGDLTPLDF
In short: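 Fluorescent RT-PCR products, digested with HpaI for 2 h at 37 C, are separated by capillary electrophoresis. Source RNA comes from transfected HepG2 cultures treated for 24 h.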

[8] = ATG_E_Box_CIS: Attagene CIS-FACTORIAL HepG2 Assay for human Enhancer Box (E-box) (AID 2282936); conditions: HepG2 E-box cis-reporter transcription, actives raise or lower the signal
In short: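 Fluorescent reporter fragments separated by capillary electrophoresis gave the signal; mRNA came from HepG2 cells transfected with cis-element reporters and treated 24 h. Curves fitted bidirectionally relative to DMSO controls.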

[9] = ATG_M_61_CIS: Attagene CIS-FACTORIAL HepG2 Assay for M61 Transcription Factor (Internal Marker) (AID 2282937); conditions: HepG2 Attagene CIS-FACTORIAL M61 internal marker reporter; actives raise or lower the signal
In short: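 Fluorescence from labelled cDNA fragments, separated by capillary electrophoresis, quantifies reporter induction. HepG2 cells bearing transiently transfected cis-promoter MRTUs were incubated with test chemical for 24 h; DMSO defined baseline for gain/loss fitting.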

[10] = ATG_EGR_CIS: Attagene CIS-FACTORIAL HepG2 Assay for human Early Growth Response 1 (EGR1) (AID 2282938); conditions: HepG2 Attagene CIS-FACTORIAL EGR reporter mRNA; actives raise or lower the signal
In short: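 Cell-based multiplex transcription assay: HepG2 carrying transfected cis-element reporter units, 24 h chemical treatment. Fluorescence from capillary electrophoresis of RT-PCR products gives mRNA levels; fitting is bidirectional relative to DMSO.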

[11] = ATG_Ets_CIS: Attagene CIS-FACTORIAL HepG2 Assay for human Erythroblast Transformation Specific (ETS) (AID 2282941); conditions: HepG2 ETS cis-reporter transcription, actives raise or lower the signal
In short: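 RT-PCR/capillary electrophoresis fluorescence read-out of reporter mRNA; HepG2 transient multi-reporter transfection; 24 h compound exposure; gain or loss of signal fitted bidirectionally relative to DMSO.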

[12] = ATG_GATA_CIS: Attagene CIS-FACTORIAL HepG2 Assay for human GATA Binding Protein (AID 2282944); conditions: HepG2 GATA cis-element reporter, Attagene multiplex mRNA; actives raise or lower the signal
In short: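 Cells: HepG2, transiently transfected with cis-regulated reporter transcription units. Exposure: 24 h. Detection: RT-PCR plus capillary electrophoresis of FAM-labeled fragments. Analysis: bidirectional, DMSO as baseline.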

[13] = ATG_GLI_CIS: Attagene CIS-FACTORIAL HepG2 Assay for human Zinc Finger Protein GLI1 (AID 2282945); conditions: HepG2, Attagene cis-factorial reporter mRNA, GLI element; actives raise or lower the signal
In short: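 Bidirectional curve fits relative to DMSO, using reporter mRNA levels from RT-PCR plus capillary electrophoresis. Cells were HepG2 transiently carrying cis-regulated reporter constructs, harvested 24 h after dosing.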

[14] = ATG_ISRE_CIS: Attagene CIS-FACTORIAL HepG2 Assay for human Interferon Regulatory Factor 1 (IRF1) binding to an Interferon-Stimulated Response Element (ISRE) (AID 2282948); conditions: HepG2 ISRE cis-reporter (Attagene), mRNA transcription readout; actives raise or lower the signal
In short: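 Read-out: fluorescent RT-PCR products resolved by capillary electrophoresis, reporting endogenous transcription factor activity via ISRE-driven reporter mRNA in transfected HepG2 cells dosed for 24 h; gain or loss fitted relative to DMSO.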

[15] = ATG_M_32_CIS: Attagene CIS-FACTORIAL HepG2 Assay for M32 Transcription Factor (Internal Marker) (AID 2282949); conditions: HepG2 Attagene cis-factorial M32 reporter, mRNA; actives raise or lower the signal;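 note: background control marker of the multiplexed CIS panel rather than a real target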
In short: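 Using DMSO as baseline, bidirectional curve fits were applied to reporter mRNA signals. These came from transiently transfected HepG2 cells exposed for 24 h, with RNA analysed by RT-PCR, FAM primer extension, HpaI digestion and CE.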

[16] = ATG_M_06_CIS: Attagene CIS-FACTORIAL HepG2 Assay for M06 Transcription Factor (Internal Marker) (AID 2282950); conditions: HepG2 Attagene CIS-FACTORIAL M06 internal marker reporter; actives raise or lower the signal
In short: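 Measured 24 h post-dosing in transiently transfected HepG2 cells, this internal-marker endpoint reports reporter mRNA via RT-PCR with fluorescent primer extension and capillary electrophoresis. DMSO served as negative control and baseline for bidirectional fitting.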

[17] = ATG_MRE_CIS: Attagene CIS-FACTORIAL HepG2 Assay for human Metal Responsive Element (MRE) (AID 2282954); conditions: HepG2 MRE cis-reporter transcription, Attagene multiplex; actives raise or lower the signal
In short: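 Multiplexed cis-reporter assay in human HepG2 liver cells, 24 h incubation with test chemical. Reporter transcripts measured by RT-PCR and capillary electrophoresis; values from bidirectional curve fitting versus DMSO.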

[18] = ATG_PXRE_CIS: Attagene CIS-FACTORIAL HepG2 Assay for human Pregnane X Receptor Element (PXRE) (AID 2282957); conditions: HepG2 Attagene CIS-FACTORIAL PXRE reporter, mRNA; actives raise or lower the signal
In short: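 Bidirectional activity, baselined to DMSO, derived from reporter mRNA fluorescence (RT-PCR plus capillary electrophoresis) in HepG2 cells bearing cis-promoter reporter units, 24 h exposure.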

[19] = ATG_Sox_CIS: Attagene CIS-FACTORIAL HepG2 Assay for human SRY-box transcription factor (SOX) (AID 2282960); conditions: HepG2 Attagene cis-factorial SOX reporter, mRNA; actives raise or lower the signal
In short: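 After 24 h of chemical treatment, transfected HepG2 reporter cells are lysed for total RNA. Transcript levels come from RT-PCR with labelled primer extension and capillary electrophoresis, analysed bidirectionally versus DMSO.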

[20] = molecular target: Androgen receptor (Homo sapiens) (UniProt P10275); assay: ATG_AR_TRANS: Attagene TRANS-FACTORIAL HepG2 Assay for human Androgen Receptor (AR) (AID 2282973; active = hit-call score of the fitted dose curve at least 0.9, where 1 is the maximum); conditions: HepG2 Attagene TRANS-FACTORIAL AR reporter transcription
Androgen receptor (Homo sapiens), sequence (P10275 whole entry, looked up, the tested form may be a part): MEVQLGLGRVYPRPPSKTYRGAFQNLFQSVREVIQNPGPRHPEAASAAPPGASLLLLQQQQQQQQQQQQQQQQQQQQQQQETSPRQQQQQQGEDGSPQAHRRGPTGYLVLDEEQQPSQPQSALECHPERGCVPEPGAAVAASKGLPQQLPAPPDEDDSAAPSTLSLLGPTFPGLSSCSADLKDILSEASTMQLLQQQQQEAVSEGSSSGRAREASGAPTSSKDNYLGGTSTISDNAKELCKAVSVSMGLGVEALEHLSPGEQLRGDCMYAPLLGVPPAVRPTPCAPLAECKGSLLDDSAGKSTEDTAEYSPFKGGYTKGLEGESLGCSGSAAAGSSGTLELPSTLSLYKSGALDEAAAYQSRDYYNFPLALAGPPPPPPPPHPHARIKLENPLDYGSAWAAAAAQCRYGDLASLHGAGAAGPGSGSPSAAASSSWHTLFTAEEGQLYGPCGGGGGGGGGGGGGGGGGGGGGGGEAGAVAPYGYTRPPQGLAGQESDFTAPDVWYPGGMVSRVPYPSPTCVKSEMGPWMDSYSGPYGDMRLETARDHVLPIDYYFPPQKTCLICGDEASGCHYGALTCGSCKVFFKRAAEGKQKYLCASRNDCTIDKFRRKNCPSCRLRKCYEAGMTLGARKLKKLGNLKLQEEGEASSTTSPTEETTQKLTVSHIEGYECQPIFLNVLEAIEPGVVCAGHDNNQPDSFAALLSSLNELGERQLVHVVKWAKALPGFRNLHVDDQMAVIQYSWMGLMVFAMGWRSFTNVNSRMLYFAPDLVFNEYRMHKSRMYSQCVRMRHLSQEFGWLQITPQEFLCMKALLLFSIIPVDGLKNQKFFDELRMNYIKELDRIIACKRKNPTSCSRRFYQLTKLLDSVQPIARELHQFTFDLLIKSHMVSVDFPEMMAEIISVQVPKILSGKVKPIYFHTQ
In short: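 Chimeric nuclear receptor–Gal4 activity was assessed in human HepG2 hepatocytes after 24 h chemical dosing. Induced reporter mRNA was detected via labelled RT-PCR fragments on capillary electrophoresis, and gain of signal was analysed against DMSO.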

## COC(=O)c1ccccc1S(=O)(=O)NC(=O)Nc1nc(C)cc(C)n1
[1]
  outcome: inactive
[2]
  outcome: inactive
[3]
  outcome: inactive
[4]
  outcome: inactive
[5]
  outcome: inactive
[6]
  outcome: inactive
[7]
  outcome: inactive
[8]
  outcome: inactive
[9]
  outcome: inactive
[10]
  outcome: inactive
[11]
  outcome: inactive
[12]
  outcome: inactive
[13]
  outcome: inactive
[14]
  outcome: inactive
[15]
  outcome: inactive
[16]
  outcome: inactive
[17]
  outcome: inactive
[18]
  outcome: inactive
[19]
  outcome: inactive

## COc1cc(OC)nc(Oc2cccc(Oc3nc(OC)cc(OC)n3)c2C(=O)O)n1
[1]
  outcome: inactive
[2]
  outcome: inactive
[3]
  outcome: inactive
[4]
  outcome: inactive
[5]
  outcome: inactive
[6]
  outcome: inactive
[7]
  outcome: inactive
[8]
  outcome: inactive
[9]
  outcome: inactive
[10]
  outcome: inactive
[11]
  outcome: inactive
[12]
  outcome: inactive
[13]
  outcome: inactive
[14]
  outcome: inactive
[15]
  outcome: inactive
[16]
  outcome: inactive
[17]
  outcome: inactive
[18]
  AC50: 56 µM (active)
[19]
  outcome: inactive
[20]
  outcome: inactive

## [Cl][Sb]([Cl])[Cl]
[1]
  outcome: inactive
[2]
  outcome: inactive
[3]
  outcome: inactive
[4]
  AC50: 100 µM (active)
[5]
  outcome: inactive
[6]
  outcome: inactive
[7]
  outcome: inactive
[8]
  outcome: inactive
[9]
  outcome: inactive
[10]
  AC50: 140 µM (active)
[11]
  outcome: inactive
[12]
  outcome: inactive
[13]
  outcome: inactive
[14]
  outcome: inactive
[15]
  outcome: inactive
[16]
  outcome: inactive
[17]
  outcome: inactive
[18]
  outcome: inactive
[19]
  outcome: inactive

## CCCOC(=O)c1ccccc1C(=O)OCCC
[1]
  outcome: inactive
[2]
  outcome: inactive
[3]
  outcome: inactive
[4]
  outcome: inactive
[5]
  outcome: inactive
[6]
  outcome: inactive
[7]
  outcome: inactive
[8]
  outcome: inactive
[9]
  outcome: inactive
[10]
  outcome: inactive
[11]
  outcome: inactive
[12]
  outcome: inactive
[13]
  outcome: inactive
[14]
  outcome: inactive
[15]
  outcome: inactive
[16]
  outcome: inactive
[17]
  outcome: inactive
[18]
  AC50: 28.9 µM (active)
[19]
  outcome: inactive

## O=C=Nc1ccccc1
[1]
  outcome: inactive
[2]
  outcome: inactive
[3]
  outcome: inactive
[4]
  outcome: inactive
[5]
  outcome: inactive
[6]
  outcome: inactive
[7]
  outcome: inactive
[8]
  outcome: inactive
[9]
  outcome: inactive
[10]
  outcome: inactive
[11]
  outcome: inactive
[12]
  outcome: inactive
[13]
  outcome: inactive
[14]
  outcome: inactive
[15]
  outcome: inactive
[16]
  outcome: inactive
[17]
  outcome: inactive
[18]
  AC50: 11.7 µM (active)
[19]
  outcome: inactive
